From PubChem BioAssay (Tox21)
Inconclusive results are not listed. Activity calls are given as the source filed them. Unless noted, calls come from the whole dose curve; as a rule, active = well fitted curve in the direction sought with a large enough effect in the repeat runs; inconclusive = weak or mixed curves; inactive = no such curve, though single readings can be large; an effect the other way counts as inactive or inconclusive.

How the values were obtained:
[1] = qHTS assay to identify small molecule antagonists of the glucocorticoid receptor (GR) signaling pathway - cell viability counter screen (AID 720693); note: nearly all actives have a fitted effect of over 55% in size
[2] = qHTS assay for identifying genotoxic compounds that show differential cytotoxicity against isogenic chicken DT40 cell lines with known DNA damage response pathways - wild type cell line (AID 743012); note: nearly all actives have a fitted effect of over 60% in size; note: potency is the fitted concentration of half-maximal effect
In short: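 Luminescent ATP viability signal (CellTiter-Glo, 30 min RT) recorded after wild type DT40 cells were incubated with compounds for 40 h at 37 C/5% CO2.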

[3] = qHTS assay for identifying genotoxic compounds that show differential cytotoxicity against isogenic chicken DT40 cell lines with known DNA damage response pathways - Rev3 mutant cell line (AID 743014); note: nearly all actives have a fitted effect of over 55% in size; note: potency is the fitted concentration of half-maximal effect
[4] = qHTS assay for identifying genotoxic compounds that show differential cytotoxicity against isogenic chicken DT40 cell lines with known DNA damage response pathways - Rad54/Ku70 mutant cell line (AID 743015); note: nearly all actives have a fitted effect of over 60% in size; note: potency is the fitted concentration of half-maximal effect
[5] = qHTS assay to identify small molecule antagonists of the androgen receptor (AR) signaling pathway - cell viability counter screen (AID 743033; note: nearly all actives have a fitted effect of over 45% in size)
[6] = target: Androgen receptor (Homo sapiens) (UniProt P10275); experiment: qHTS assay to identify small molecule antagonists of the androgen receptor (AR) signaling pathway (AID 743035; active = well fitted inhibition curve with a large enough effect in the signal ratio in the repeat runs, not every such curve was filed as active; the % refers to the signal ratio)
In short: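 Quantitative HTS of the Tox21 10K library used HEK293 AR-UAS-bla cells stimulated with R1881 alongside compound for 16 h at 37C, followed by beta-lactamase FRET detection (LiveBLAzer B/G, 2 h, RT).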

[7] = target: Androgen receptor (Homo sapiens) (UniProt P10275); experiment: qHTS assay to identify small molecule agonists of the androgen receptor (AR) signaling pathway (AID 743036; active = well fitted activation curve with a large enough effect in the signal ratio in the repeat runs, with a control signal flat, not every such curve was filed as active; the % refers to the signal ratio)
In short: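 Beta-lactamase under UAS control, stably integrated in HEK293 GripTite cells, reports receptor activation. After 16 h compound treatment, cells received FRET substrate for 2 h at room temperature before fluorescence reading.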

[8] = target: Androgen receptor (Homo sapiens) (UniProt P10275); experiment: qHTS assay to identify small molecule agonists of the androgen receptor (AR) signaling pathway using the MDA cell line (AID 743040; note: nearly all actives have a fitted effect of over 20% in size)
In short: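 Luciferase agonist assay: 16 h compound exposure at 37C without CO2 in MDA-kb2 AR-luc cells, whose MMTV promoter responds to both AR and GR. Luminescence measured after 30 min room-temperature incubation with ONE-Glo.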

[9] = qHTS assay to identify small molecule antagonists of the androgen receptor (AR) signaling pathway using the MDA cell line - cell viability counter screen (AID 743041; note: nearly all actives have a fitted effect of over 45% in size; note: potency is the fitted concentration of half-maximal effect)
In short: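 Viability read by CellTiter-Fluor fluorescence in the same wells as the antagonist screen, added after 15.5 h of a 16 h, 37C exposure. Human breast carcinoma MDA-kb2 AR-luc cells, compounds co-dosed with agonist R1881.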

[10] = target: Androgen receptor (Homo sapiens) (UniProt P10275); experiment: qHTS assay to identify small molecule antagonists of the androgen receptor (AR) signaling pathway using the MDA cell line (AID 743042; note: nearly all actives have a fitted effect of over 55% in size)
In short: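 Antagonist mode: compounds plus R1881 agonist added to MDA-kb2 AR-luc cells, incubated 16 h at 37C. Luciferase reporter luminescence quantified, with multiplexed CellTiter-Fluor readout for cell viability.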
% is set by controls: 0 for no effect and ±100 for the full control effect.

Androgen receptor (Homo sapiens), sequence (P10275 whole entry, looked up): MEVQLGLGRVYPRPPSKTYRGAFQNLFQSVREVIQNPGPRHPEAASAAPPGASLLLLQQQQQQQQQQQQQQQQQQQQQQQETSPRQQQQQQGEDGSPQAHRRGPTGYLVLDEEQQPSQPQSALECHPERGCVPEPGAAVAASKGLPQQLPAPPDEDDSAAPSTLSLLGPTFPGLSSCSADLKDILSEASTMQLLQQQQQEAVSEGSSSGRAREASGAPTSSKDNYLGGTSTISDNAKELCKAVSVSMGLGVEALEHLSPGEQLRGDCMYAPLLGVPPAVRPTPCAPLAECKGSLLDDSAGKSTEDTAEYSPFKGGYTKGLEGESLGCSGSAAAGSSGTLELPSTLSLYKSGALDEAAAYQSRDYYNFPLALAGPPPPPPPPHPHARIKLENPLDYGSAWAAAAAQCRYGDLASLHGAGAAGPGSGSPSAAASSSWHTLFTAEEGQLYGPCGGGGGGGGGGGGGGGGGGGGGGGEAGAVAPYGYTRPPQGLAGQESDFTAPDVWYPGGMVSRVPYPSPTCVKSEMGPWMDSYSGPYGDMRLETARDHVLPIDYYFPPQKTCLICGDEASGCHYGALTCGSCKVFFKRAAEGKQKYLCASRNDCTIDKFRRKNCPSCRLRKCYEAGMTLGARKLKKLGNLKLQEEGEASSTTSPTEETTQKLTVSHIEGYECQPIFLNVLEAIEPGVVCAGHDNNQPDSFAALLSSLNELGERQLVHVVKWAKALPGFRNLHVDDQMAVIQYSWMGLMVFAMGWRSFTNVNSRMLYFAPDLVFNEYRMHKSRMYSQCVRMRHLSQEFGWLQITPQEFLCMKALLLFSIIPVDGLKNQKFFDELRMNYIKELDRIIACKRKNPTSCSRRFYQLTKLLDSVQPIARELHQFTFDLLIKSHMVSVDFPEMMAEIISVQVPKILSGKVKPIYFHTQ

O=C(O)CNCC(=O)O
inactive: viability change, negative = cytotoxic [1] -8.93% [at 7.04 µM] | activity change, negative = cytotoxicity [2] 8.65% [at 8.52 µM] | activity, negative = cytotoxicity [3] -2.98% [at 8.53 µM] | activity change, negative = cytotoxicity [4] 1.1% [at 8.55 µM] | activity change, negative = cytotoxicity [5] 1.48% [at 7.04 µM] | activity change, negative = inhibition [6] 0.788% [at 7.04 µM] | activation [7] -0.671% [at 6.9 µM] | activity change [8] 1.91% [at 8.47 µM, stronger effect = higher value] | viability change, negative = cytotoxic [9] -11.9% [at 8.47 µM] | activity change, negative = inhibition [10] 1.72% [at 8.47 µM]

CC(C)OC(=O)C(C)N(C(=O)c1ccccc1)c1ccc(F)c(Cl)c1 (stereo not drawn)
inactive: Potency [1] | Potency [5]
active: Potency [2] 6.11 µM | Potency [3] 6.86 µM | Potency [4] 13.7 µM

COCC(C)OC(C)=O (stereo not drawn)
inactive: Potency [1] | Potency [2] | Potency [3] | Potency [4] | Potency [5] | Potency [9]

NCc1ccccc1Sc1ccccc1CO
inactive: Potency [1] | Potency [5] | Potency [6] | Potency [7] | Potency [8] | Potency [9] | Potency [10]
active: Potency [2] 21.1 µM | Potency [3] 5.96 µM | Potency [4] 29.8 µM

OC[C@H]1O[C@@H](OCCc2ccc(O)cc2)[C@H](O)[C@@H](O)[C@@H]1O
inactive: Potency [1] | Potency [2] | Potency [3] | Potency [4] | Potency [5] | Potency [9]

CCCCc1nc2cccnc2n1Cc1ccc(-c2ccccc2-c2nnn[nH]2)cc1
inactive: Potency [1] | Potency [2] | Potency [3] | Potency [4] | Potency [5] | Potency [9]

NCCCN1CCOCC1
inactive: Potency [1] | Potency [2] | Potency [3] | Potency [4] | Potency [5] | Potency [7] | Potency [8] | Potency [10]
active: Potency [9] 30.6 µM

C=C1[C@H]2CC[C@@H]3[C@H]2C(C)(C)CCC[C@]13C
inactive: Potency [1] | Potency [2] | Potency [3] | Potency [4] | Potency [5] | Potency [9]

CNCCCN1c2ccccc2CCc2ccccc21
active: Potency [2] 4.52 µM | Potency [3] 16 µM | Potency [4] 11.4 µM
inactive: Potency [1] | Potency [5] | Potency [7] | Potency [8] | Potency [9] | Potency [10]

O=C(O)c1ccc(S(=O)(=O)O)cc1C(=O)O
inactive: Potency [1] | Potency [2] | Potency [3] | Potency [4] | Potency [5] | Potency [9]

CN(C)c1ccc(CCO)cc1
inactive: Potency [1] | Potency [2] | Potency [3] | Potency [4] | Potency [5] | Potency [9]

CNCCCCOc1ccccc1Cc1ccccc1
inactive: Potency [1] | Potency [5] | Potency [9]
active: Potency [2] 4.22 µM | Potency [3] 3.35 µM

Cc1[nH]c(C)c(Cl)c(=O)c1Cl
inactive: Potency [1] | Potency [2] | Potency [3] | Potency [4] | Potency [5] | Potency [9]

C=CCOc1ccccc1OCC(O)CNC(C)C (stereo not drawn)
inactive: Potency [1] | Potency [2] | Potency [3] | Potency [4] | Potency [5] | Potency [9]

CCCCC(CC)CN1C(=O)C2C3C=CC(C3)C2C1=O (stereo not drawn)
inactive: Potency [1] | Potency [9]
active: Potency [2] 38.6 µM | Potency [3] 27.3 µM | Potency [4] 43.3 µM

C[C@H](CCC(=O)O)[C@H]1CC[C@H]2[C@@H]3CC[C@@H]4C[C@H](O)CC[C@]4(C)[C@H]3C[C@H](O)[C@]12C
inactive: Potency [1] | Potency [2] | Potency [3] | Potency [4] | Potency [5] | Potency [9]

O=C(Nc1ccccc1)c1ccccc1O
active: Potency [2] 48.6 µM | Potency [3] 48.6 µM | Potency [4] 30.6 µM
inactive: Potency [1] | Potency [8]

CN(C)c1ccc(C(c2ccccc2)c2ccc(N(C)C)cc2)cc1
inactive: Potency [1] | Potency [5] | Potency [7] | Potency [8] | Potency [9] | Potency [10]
active: Potency [2] 6.86 µM | Potency [3] 6.86 µM

CCCCC(CC)COC(=O)CCCCCCCCC(=O)OCC(CC)CCCC (stereo not drawn)
inactive: Potency [1] | Potency [2] | Potency [3] | Potency [4] | Potency [5] | Potency [9]

CCCCC
inactive: Potency [1] | Potency [2] | Potency [3] | Potency [4] | Potency [5] | Potency [9]

O=C(O)c1ccccc1Cl
inactive: Potency [1] | Potency [2] | Potency [3] | Potency [4] | Potency [5] | Potency [9]

COc1cccc(N(C)C(=S)Oc2ccc3c(c2)CCCC3)n1
inactive: Potency [1] | Potency [9]
active: Potency [2] 26.6 µM | Potency [3] 26.6 µM | Potency [4] 26.6 µM

CCCNCC(O)COc1ccccc1C(=O)CCc1ccccc1 (stereo not drawn)
active: Potency [2] 6.68 µM | Potency [3] 11.9 µM | Potency [4] 11.9 µM
inactive: Potency [1] | Potency [9]

O=C1OC(CN2CCOCC2)CN1/N=C/c1ccc([N+](=O)[O-])o1 (stereo not drawn)
inactive: Potency [1] | Potency [2] | Potency [3] | Potency [5] | Potency [6] | Potency [7] | Potency [8] | Potency [9] | Potency [10]

Brc1c2ccccc2cc2ccccc12
inactive: Potency [1] | Potency [2] | Potency [3] | Potency [4] | Potency [5] | Potency [9]
